Compound activity from PubChem BioAssay.
FLuc inh: blocks purified firefly luciferase enzyme activity | P08659 | purified P. pyralis luciferase, luminescence, biochemical | hit rate 2.5% among 76,000 | Potency, µM (series often up to 115 µM), usual class: inhibitors; further: nearly all actives have a fitted effect of over 65% in size
Target sequence (P08659 whole entry, looked up): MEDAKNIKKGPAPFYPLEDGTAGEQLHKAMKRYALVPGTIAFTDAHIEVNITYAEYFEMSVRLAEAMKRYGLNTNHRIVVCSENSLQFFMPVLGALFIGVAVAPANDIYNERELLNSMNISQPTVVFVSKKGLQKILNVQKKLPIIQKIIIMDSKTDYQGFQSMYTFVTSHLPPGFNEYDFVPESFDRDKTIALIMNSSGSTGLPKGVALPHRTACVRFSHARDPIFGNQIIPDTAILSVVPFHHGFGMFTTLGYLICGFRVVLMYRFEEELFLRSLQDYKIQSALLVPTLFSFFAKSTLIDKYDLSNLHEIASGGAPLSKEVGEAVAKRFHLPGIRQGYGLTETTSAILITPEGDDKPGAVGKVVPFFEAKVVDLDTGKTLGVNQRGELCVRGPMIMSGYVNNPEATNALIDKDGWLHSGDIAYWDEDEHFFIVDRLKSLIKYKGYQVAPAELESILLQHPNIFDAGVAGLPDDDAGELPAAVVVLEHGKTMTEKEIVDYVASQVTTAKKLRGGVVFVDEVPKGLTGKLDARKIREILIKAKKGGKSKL
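Purified P. pyralis luciferase (10nM final) in 50mM Tris acetate pH 7.5, 10mM Mg acetate, 0.01% Tween-20, 0.05% BSA with 10uM D-luciferin and 10uM ATP. Compounds titrated qHTS. Luminescence imaged on CCD.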
HEK cytotox: HEK 293 cell cytotoxicity. HEK 293 viability, ATP luminescence (CellTiter-Glo), 48-72 h. Potency, µM (highest dose often 115 µM), actives largely listed as inhibitors. hit rate 6.6% among 94,000. AID 1345083; further: nearly all actives have a fitted effect of over 60% in size
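CellTiter-Glo luminescence (cellular ATP) was read after 48 or 72 hr of compound exposure at 37 degree Celsius. Cells were HEK 293 plated at 250 cells/well.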
NPR1 antag: antagonists of human natriuretic peptide receptor Npr1. P16066. HEK293 hNpr1 GloSensor cGMP, ANP-stimulated luminescence. Potency, µM (series often up to 46.3 µM), usual class: inhibitors. hit rate 1.6% among 76,000. AID 1347048; calls by dose curve; further: nearly all actives have a fitted effect of over 60% in size
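HEK293 cells stably expressing human Npr1 and cGMP GloSensor pGS-40F, loaded 2 h with 2% GloSensor reagent, given compound 30 min at room temperature. Luminescence read before and 20 min after 0.1 nM hNppA.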
3T3 cytotox: cytotoxic compounds in NIH 3T3 cells. NIH 3T3 viability, CellTiter-Glo ATP luminescence, 48-72 h. Potency, µM (series often up to 96.7 µM), most hits filed as inhibitors. hit rate 4.3% among 94,000; further: nearly all actives have a fitted effect of over 55% in size
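Mouse fibroblast NIH 3T3 cells, 400 per well, received compound via pintool and were incubated for 48 or 72 hr prior to CellTiter-Glo ATP luminescence measurement.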
Large screens that a line does not name were inactive; ! = a repeat was not active. In the library only some 11% were active in any assay of this set; here they are far more common. Unless noted, the call rests on the fitted dose curve; in most records, active means well fitted curve in the direction sought with a large enough effect; inconclusive means small, poorly fitted or top-dose-only effect, or another doubt; inactive means no such curve, though single readings can be large; an effect the other way counts as inactive or inconclusive.

CC(C)N1CC(C(=O)NCc2cccc(C(F)(F)F)c2)NC1=O (centres undefined)	none (no result: FLuc inh, NPR1 antag)
Cc1cccc(N2CCN(c3nccc(-c4ccccn4)n3)CC2)n1	FLuc inh inconclusive, HEK cytotox inconclusive
CCNC(=O)N[C@H]1C[C@@H](Cc2cc(COc3ccccc3)on2)C1(C)C	HEK cytotox 89µM, 3T3 cytotox inconclusive
Cc1noc(C)c1-c1cc2cc(C(C)C)oc2c(-c2c(C)noc2C)n1	HEK cytotox inconclusive, 3T3 cytotox inconclusive
Cc1ccc([S+](=O)([O-])NC2CCN(Cc3cccc(-c4cccs4)c3)CC2)cc1	HEK cytotox inconclusive, 3T3 cytotox 11µM (no result: FLuc inh, NPR1 antag)
c1csc(-c2nc3ccncc3[nH]2)c1	FLuc inh inconclusive, HEK cytotox inconclusive, 3T3 cytotox 100µM!
CC(=O)N1Cc2ccccc2NC(=O)C12CCNC2 (centres undefined)	none (no result: FLuc inh, NPR1 antag)
O=C(NCCNC(=O)c1ccc(-c2cncnc2)cc1)c1ccc(Cl)cc1	none (no result: FLuc inh, NPR1 antag)
O=C1CC(c2ccccc2)N(Cc2ccc(F)c(F)c2)CCCCCN1 (centres undefined)	HEK cytotox inconclusive, 3T3 cytotox 40µM
CC(=O)N1CCCN(c2ncnc3c2CN(C2CCCNC2)C(=O)CN3C)CC1 (centres undefined)	none (no result: FLuc inh, NPR1 antag)
CNC(=O)c1cc(C2CC2)nc2c1c(C1CCN(C(=O)c3ccncc3)C1)nn2C (centres undefined)	none (no result: FLuc inh, NPR1 antag)
CC(C)Oc1ccc(CNC(=O)c2cc(-c3ccncc3)cn2C)cc1	HEK cytotox inconclusive, 3T3 cytotox inconclusive
COC[C@@H]1CCCN1Cc1cn(Cc2ccccc2)nc1-c1cc2ccccc2o1	FLuc inh 28µM, HEK cytotox inconclusive, 3T3 cytotox inconclusive
COc1ccc(-c2[nH]nc3ncc(C(=O)NCC(C)C)nc23)c(C)c1	HEK cytotox inconclusive, 3T3 cytotox inconclusive
CCc1nc2c(c(-c3ccc(Cl)cc3)n1)CCN(Cc1ccc(NC(C)=O)cc1)CC2	HEK cytotox inconclusive
COCCCNC(=O)c1cn2cc(-c3cccnc3)sc2n1	3T3 cytotox inconclusive (no result: FLuc inh, NPR1 antag)
O=C(C1CC1)N1CCN(CCn2nc3n(c2=O)CCCC3)CC1	none (no result: FLuc inh, NPR1 antag)
Cc1c(CNC(=O)c2ccc(C3CCNC3)cc2)oc2ccccc12 (centres undefined)	HEK cytotox inconclusive, 3T3 cytotox inconclusive
O=C(CN1CC2CC(C1)[C@H]1CCCC(=O)N1C2)NCCc1cccs1 (some centres undefined)	none
C#CCNC(=O)[C@@H]1Cc2cn(Cc3cc(C)on3)c3cccc(c23)[C@H](CC(C)C)N1	HEK cytotox inconclusive, 3T3 cytotox inconclusive
c1ccc(Nc2cc3c(cn2)CN(Cc2ccccn2)CCN3)cc1	HEK cytotox inconclusive, 3T3 cytotox inconclusive
Cc1ccc(C(=O)N2CCC3(CC2)NC(=O)N(Cc2ccc(F)cc2)C3=O)cc1F	HEK cytotox inconclusive, NPR1 antag inconclusive, 3T3 cytotox inconclusive
O=C(NC(c1ccccc1)c1ccccc1)c1cnc2c(c1)N(C(=O)Cc1ccc(O)cc1)CCC2	3T3 cytotox inconclusive
COc1cccc(CN2CCC3(CC2)CC(c2cccnc2)=NO3)c1	HEK cytotox inconclusive
Cc1ccc(C(=O)N2CCC(n3cc(-c4nc(-c5ccccc5)no4)nn3)C2)cc1C (centres undefined)	FLuc inh 31.6µM, HEK cytotox 44.7µM, NPR1 antag 2µM, 3T3 cytotox inconclusive
O=C(NCc1ccc(F)cc1)c1ccc2oc(-c3ccccn3)nc2c1	none (no result: FLuc inh, NPR1 antag)
O=C1Nc2ccccc2C12CCN(S(=O)(=O)c1cccs1)C2 (centres undefined)	HEK cytotox 89µM, 3T3 cytotox inconclusive
CC(C)C(=O)NCCNC(=O)c1ccc(-c2cncnc2)cc1	none (no result: FLuc inh, NPR1 antag)
Oc1cc(-c2csc3ccccc23)cc2c1OCCNC2	HEK cytotox 20µM, 3T3 cytotox inconclusive
Cc1cccc(C2c3cc(OCc4nc(C(=O)NCC5CC5)co4)ccc3CCN2C(=O)C2CC2)c1 (centres undefined)	HEK cytotox inconclusive, NPR1 antag inconclusive, 3T3 cytotox inconclusive
CCCC(=O)N1CCC(Oc2cnc3c(ccn3-c3cncnc3)c2)CC1	HEK cytotox inconclusive, 3T3 cytotox 10µM
COc1ccc(-c2onc(C)c2C(=O)NC2CCCc3ccccc32)cc1 (centres undefined)	FLuc inh 28.2µM, HEK cytotox inconclusive, 3T3 cytotox inconclusive
O=C(NCC1CC1)c1cc(-c2cccs2)c2cccn2n1	HEK cytotox 71µM, 3T3 cytotox inconclusive (no result: FLuc inh, NPR1 antag)
O=C(Cc1c[nH]c2ncc(-c3ccccc3)cc12)NCc1ccncc1	HEK cytotox inconclusive, 3T3 cytotox 28µM
COc1ccc(-c2noc([C@@H]3CCCN3C(=O)c3cc(Cl)ccc3OC)n2)cc1	HEK cytotox 25.1µM, 3T3 cytotox inconclusive
CCc1ccccc1NC(=O)Cn1c(N2CCc3ccccc3C2)nc(C)cc1=O	HEK cytotox inconclusive, NPR1 antag inconclusive, 3T3 cytotox 18µM
O=C(NCc1ccccc1)c1cn(C2CN(C(=O)c3cccs3)C2)nn1	none (no result: FLuc inh, NPR1 antag)
CC(C)CN1C(=O)CO[C@H](c2ccc(NC(=O)c3ccc(C(F)(F)F)cc3)cc2)[C@H]1CO	FLuc inh 44.7µM, HEK cytotox inconclusive, NPR1 antag 12.6µM, 3T3 cytotox inconclusive
O=C(Cc1c[nH]c2ncc(-c3cccnc3)cc12)NCc1cccc(F)c1	HEK cytotox inconclusive, 3T3 cytotox 25µM
CCCNC(=O)c1coc(COc2ccc3c(c2)C(c2ccc(C)cc2)N(C(=O)C2CC2)CC3)n1 (centres undefined)	HEK cytotox inconclusive, 3T3 cytotox inconclusive
CN(C)Cc1nnc(C2CC(NC(=O)c3cc4ncccn4n3)C2)n1C (centres undefined)	none
Cc1nn2c(c1-c1ccccc1C(C)C)N(C(=O)COc1ccccc1C(N)=O)CCC2	HEK cytotox 71µM, 3T3 cytotox inconclusive
CSc1ccc2cc(CN3CC[C@@H](O)C3)c(-c3ccc(Cl)cc3)nc2c1	HEK cytotox inconclusive, 3T3 cytotox inconclusive
O=C(NCc1ccccc1)c1nc2sccn2c1-c1cccnc1	3T3 cytotox inconclusive (no result: FLuc inh, NPR1 antag)
COc1ccc(-c2cn3c(n2)CO[C@@H](CNS(C)(=O)=O)C3)cc1	FLuc inh 56µM
O=C(NC1CCc2ccccc21)C1CCN(C(=O)c2ncn3c2COC(c2ccccc2)C3)CC1 (centres undefined)	FLuc inh 40µM
CN(Cc1cccc(C(F)(F)F)c1)C(=O)c1ccccc1F	HEK cytotox inconclusive
COc1ccccc1-n1cc(-c2ccnc(N3CCCN(C(C)=O)CC3)n2)cn1	HEK cytotox inconclusive, 3T3 cytotox inconclusive
COCCNc1ccc2nnc(-c3ccc(C)cn3)n2n1	3T3 cytotox 112µM
O=C(CCc1c[nH]c2ccccc12)N1CCC2(CC1)CC(Cc1nc(C3CC3)no1)CCO2 (centres undefined)	HEK cytotox inconclusive, 3T3 cytotox inconclusive
CN(C)C(=O)N1CCN(c2nccc(Nc3ccccc3F)n2)CC1	none (no result: FLuc inh, NPR1 antag)
O=C(C[C@@H]1CCNC[C@@H]1Cc1cc(-c2ccc(F)cc2)on1)NCc1ccc(F)cc1	HEK cytotox 79.4µM, 3T3 cytotox 39.8µM
O=C1[C@@H]2C[C@@H](CN2Cc2cnc3ccccc3c2)Oc2ccccc2N1CC1CC1	HEK cytotox 50µM, 3T3 cytotox inconclusive
